Compound activity from PubChem BioAssay.
The entries come from a sample that favours hits as a whole.
VCAM1 TNFa pot = TNF alpha stimulated VCAM1 expression potentiation; AID 808; actives 0.19% (n = 93,000); activation, % at 2 µM; HUVEC TNFa-stimulated VCAM-1 immunofluorescence, high-content imaging; scaled per plate to unstimulated/TNFa-only wells;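 active means activation above the screen mean plus 3 SD, with well images confirming the hit on visual review, cut at about 28% in these data, passing the limit was not always enough; inconclusive means activation above that limit but images do not confirm it; inactive means activation not above that limit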;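 further: signal is the number of cytoplasmic VCAM-1 stained grains per positive cell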
VCAM1 pot confirm = potentiators of TNFa-induced VCAM1 expression, confirmation, imaging, HUVEC, triplicate retest; activation, % at 2 µM; shares compounds with VCAM1 TNFa pot; HUVEC TNFa-stimulated VCAM-1 immunofluorescence imaging; AID 1034; 230 tested, under 10 active;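 active means activation above 30% in triplicate retests at 2 µM, then confirmed by visual review of the well images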
Each line names hits and unclear results; the compound was inactive in the other large screens (follow-up assays come after a bar, where shown).

CCOC(=O)COc1ccc2c(c1)C(=O)CC1(CCCCC1)O2	none
CCOc1cc(NC(=O)c2ccccn2)c(OCC)cc1NC(=O)CC(C)C	none
Cc1nc(-c2cccc(-c3noc(C)n3)c2)no1	none
CCOC(=O)C1(P(=O)(c2ccc(Cl)cc2)c2ccc(Cl)cc2)CCC1	none
O=C(O)C1C2C=CC(C2)C1C(=O)N1CCN(C/C=C/c2ccccc2)CC1 (stereo not given)	none
CC(C)(C)NC(=O)CN(C(=O)Cn1nnc(-c2ccccc2F)n1)c1cccc2c1CCCC2	none
CCOC(=O)C(NC(C)=O)(Nc1ccc(S(=O)(=O)Nc2ccncn2)cc1)C(F)(F)F (stereo not given)	none
O=C(COC(=O)c1cccnc1Nc1cccc(C(F)(F)F)c1)NCc1ccc2c(c1)OCO2	VCAM1 TNFa pot 28 | VCAM1 pot confirm inactive
COc1ccccc1NS(=O)(=O)CC12CCC(CC1=O)C2(C)C (stereo not given)	none
N#Cc1cnn(-c2ccccc2)c1N	none
CCOC(=O)C(CCCOc1ccc(C(C)CC)cc1)C(=O)OCC (stereo not given)	none
COc1cccc(N2CCN(Cc3nc(N)nc(N4CCCc5ccccc54)n3)CC2)c1	none
c1ccc(CC2CCN(c3nc(N4CCOCC4)nc(N4CCOCC4)n3)CC2)cc1	none
O=C(N/N=C/c1ccccc1Cl)c1cccc(F)c1	VCAM1 TNFa pot 56 | VCAM1 pot confirm inactive
CCCCCOC(=O)C1[C@H]2C(=O)N(CCCOC)C[C@]23C=C[C@H]1O3 (stereo not given in full)	none
O=C(Oc1cccc2c(OC(=O)N3CCCC3)cccc12)N1CCCC1	none
CCOC(=O)N1CCC(NC(=O)c2ccc(CS(=O)(=O)c3ccc(OC)cc3)o2)CC1	none
CC(C)(C)c1ccc(OCC(=O)N2CCN(C=O)CC2)cc1	VCAM1 TNFa pot 69 | VCAM1 pot confirm inactive
COc1ccc(-c2nc(-c3cccc(C)c3)no2)cc1OC	VCAM1 TNFa pot 54 | VCAM1 pot confirm inactive
CC1(C(=O)O)Cc2ccccc2C(=O)O1 (stereo not given)	none
CC(NC(=O)c1ccc(Cl)cc1)c1nnc(SCc2ccc([N+](=O)[O-])cc2)n1C (stereo not given)	none
N#CC(C#N)=CC1=C2OC(c3ccccc3)=CC(c3ccccc3)=C2CCC1	none
Cc1ncoc1C(=O)Nc1ccc2c(c1)OCCO2	VCAM1 TNFa pot 81 | VCAM1 pot confirm inactive
C#CCSc1nc(Cc2ccc(Cl)cc2)nc2ccccc12	none
COC(=O)c1ccc(C(=O)OC)c(NC(=O)CSCc2ccc(Br)cc2)c1	none
O=C(CNC(=O)c1ccco1)OCc1ccc(Cl)cc1	none
CCOC(=O)Cn1c(C)nc2ccccc21	none
Cc1cc(N2C(=O)C(=O)/C(=C(/O)c3ccc(F)cc3)C2c2ccc(F)cc2)no1 (stereo not given)	none
O=C(COC(=O)Cc1cccc(C(F)(F)F)c1)NCC1CCCO1 (stereo not given)	none
NC(=O)c1c(NC(NC(=O)c2ccco2)(C(F)(F)F)C(F)(F)F)sc2c1CCCC2	none
N#Cc1ccc(-n2c(-c3ccccc3)nnc2-c2ccccc2)cc1C#N	VCAM1 TNFa pot 52 | VCAM1 pot confirm inactive
Cc1ccc(S(=O)(=O)NC(C)C(=O)Nc2ccc(C(N)=O)cc2)cc1 (stereo not given)	none
CCOC(=O)c1cn(CC(=O)Nc2ccc3c(c2)OCCO3)nn1	none
N#Cc1cc2c(=O)n3ccccc3nc2n(CC2CCCO2)c1=N (stereo not given)	VCAM1 TNFa pot 47
COc1cc(OC)c(C(=O)Nc2ccc(S(=O)(=O)Nc3ncccn3)cc2)cc1OC	none
C=CCn1c(SCc2nc3ccccc3c(=O)[nH]2)nnc1-c1cc2cc(Cl)ccc2o1	none
CCOC(=O)c1nnc2c(Br)c(-c3ccccc3)nn2c1C	none
CC1CCCN(CC(=O)Nc2ccc(S(=O)(=O)NC3CCCCC3)cc2)C1 (stereo not given)	none
CC1CCc2nc(NC(=O)C3CCCO3)sc2C1 (stereo not given)	none
O=C(CN1C(=O)CSC1=O)NC1CCCCC1	VCAM1 TNFa pot 42 | VCAM1 pot confirm inactive
COc1ccc2c(c1OC)C(=O)OC2CC(=O)c1ccc2c(c1)OCO2 (stereo not given)	none
CCc1ccc(C(=O)COC(=O)c2cccc(N3C(=O)c4c(C)nc5ccccc5c4C3=O)c2)cc1	none
CCC(C)COC(=O)C(C#N)c1nc2ccccc2nc1N1CCCCC1 (stereo not given)	VCAM1 TNFa pot 36 | VCAM1 pot confirm inactive
CCn1c(CNC(=O)C(C)(C)C)nc2ccccc21	none
O=C(Nc1ccc(N2CCOCC2)c(Cl)c1)c1cccnc1	VCAM1 TNFa pot 56 | VCAM1 pot confirm inactive
O=C(NC1CCSC1=O)c1cccc(C(=O)NC2CCSC2=O)c1 (stereo not given)	none
O=C(CSc1nc2ccccc2[nH]1)Nc1cc(C(F)(F)F)ccc1N1CCOCC1	none
O=C1CC(c2ccc(F)cc2)C2=C(CCCC2=O)N1 (stereo not given)	none
O=C(CSCCO)Nc1cc(C(F)(F)F)ccc1Cl	none
Cc1cccn2cc(CNC(=O)C3CCCCC3)nc12	VCAM1 TNFa pot 60 | VCAM1 pot confirm inactive
CC(C)(C)n1ncc(Oc2ccc(Oc3cnn(C(C)(C)C)c(=O)c3Cl)cc2)c(Cl)c1=O	none
CC(C)OC(=O)c1c(-c2ccc(C(C)C)cc2)csc1NC(=O)C1CCCO1 (stereo not given)	none
CC1CC(NC(=O)Cc2ccc(Br)cc2)CC(C)(C)C1 (stereo not given)	none
Cc1ccnc(SCCn2c(N3CCCCC3)nc3c2c(=O)n(C)c(=O)n3C)n1	none
CCNC(=O)/N=C1/NC(=O)C(C(C)C)O1 (stereo not given)	none
Cc1ccc(N2CN=c3s/c(=C\c4cccnc4)c(=O)n3C2)cc1	VCAM1 TNFa pot 98 | VCAM1 pot confirm inactive
CCCc1nnc(SCC(=O)O)n1/N=C/c1ccc2c(c1)OCO2	none
O=C(CCn1nnc(-c2cccs2)n1)N1CCc2ccccc2C1	VCAM1 TNFa pot 36 | VCAM1 pot confirm inactive
Cc1nc(-c2cccnc2)sc1C(N)=O	none
O=S(=O)(NCCc1ccncc1)c1cc(Br)ccc1F	none
COCCNC(=O)C(c1ccc(C)o1)N(C(=O)c1snc(C(N)=O)c1N)c1cc(C)cc(C)c1 (stereo not given)	none
Cc1ccc(OCCSc2nnc(-c3cccs3)n2C)cc1	none
COc1cccc(C2=NOC(C(=O)Nc3ccccc3SC)C2)c1 (stereo not given)	none
O=C(Nc1cnn(Cc2ccc(Cl)c(Cl)c2)c1)C12CC3CC(CC(C3)C1)C2	none
Cc1ccc(-c2csc3n[nH]c(=S)n23)cc1	none
Cc1ccc(NCc2nnc(SCC(=O)N(Cc3ccccc3)C(C)(C)C)o2)c(C)c1	none
CCOC(=O)CNC(=O)CNC(=O)Cn1ccc2ccccc2c1=O	none
CC(C)COC(=O)n1c(SCC(=O)N(C)C)nc2ccccc21	none
Cc1ccc(-c2nnn(CC(=O)N(Cc3ccco3)C(C(=O)NC3CCCC3)c3cccs3)n2)o1 (stereo not given)	none
CCOC(=O)c1cnn(-c2ccccc2)c1-n1cccc1C(=O)C(=O)Nc1ccc(OC)cc1	none
COc1cccc(CNC(=O)C2CCN(S(=O)(=O)c3ccc4c(c3)CCC(=O)N4)CC2)c1	none
CCN1CCCC1CNC(=O)Cn1cnc2sc(C)c(S(=O)(=O)N3CCC(C)CC3)c2c1=O (stereo not given)	VCAM1 TNFa pot 48 | VCAM1 pot confirm inactive
Cc1ccc(N2C(=O)c3ccc(C(=O)N4CCN(c5cccc(C)c5C)CC4)cc3C2=O)cc1	none
CC(C)CNC(=S)NNC(=O)c1ccco1	none
Cc1ccc(NC(=O)CCN2C(=O)CSC2=O)cc1	none
